The source of these data is PubChem BioAssay.

Active and inactive are the calls of the source.

Test [1] in a line: E. coli DRC41 culture turbidity changes, primary screen, E. coli filamentation inducer project, strain DRC41, OD650, 48 h (AID 1152).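 Further: E. coli MC1000 strain DRC41 lacking acrAB efflux pump and sulA.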 To be noted: E. coli DRC41 (acrAB sulA), higher = more signal, called active from +8 up or from −8 down.
Test [2] can be described thus: small-molecule binders of probe aLefty1, primary screen, biochemical, small-molecule microarray, 635/667 nm fluorescence (AID 1153).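 Further: score merges spot fluorescence with signal-to-noise ratio from the scanned slide images.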 To be noted: higher = more signal.
The nature of test [3]: PSAC antagonists in infected red cells, primary screen, cell-based, P. falciparum Indochina, OD700, 1 h (AID 1154). To be noted: P. falciparum Indochina infected RBC osmotic lysis, higher = more signal, called active from +8 up or from −8 down.
Test [4] in a line: PSAC antagonists in infected red cells, primary screen, cell-based, P. falciparum Indochina, OD700, 2 h (AID 1155).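 Further: lysis reports solute entry through the parasite surface anion channel PSAC; channel blockers reduce lysis of infected cells.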 To be noted: P. falciparum Indochina infected erythrocytes, osmotic lysis OD700; higher = more signal, called active from +8 up or from −8 down.
The nature of test [5]: osmotic lysis modulators in infected erythrocytes, primary screen, PSAC antagonist project, cell-based, P. falciparum Indochina, OD700, 3 h (AID 1156). To be noted: higher = more signal, called active from +8 up or from −8 down.
Test [6] is described as follows: PSAC antagonists in infected red cells, primary screen, cell-based, P. falciparum Indochina, OD700, 18 h (AID 1157). To be noted: P. falciparum Indochina infected erythrocytes, osmotic lysis OD700, 18 h; higher = more signal, called active from +8 up or from −8 down.
The nature of test [7]: modulators of S6 phosphorylation in cells, primary screen, cell-based, A549, cytoblot, luminescence, serum-stimulated (AID 1158).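 Further: serum-stimulated A549 lung adenocarcinoma cells; signal is phosphorylated S6 detected by cytoblot immunostaining with HRP secondary.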 To be noted: A549 phospho-S6 cytoblot, 5 h, higher = more signal.
The target in test [8] is NADPH oxidase 2 (Homo sapiens) (UniProt P04839). The test can be described thus: NOX2-dependent H2O2 signal modulators, primary screen, NOX inhibitor project, cell-based, HEK293-NOX2, PMA-stimulated, Amplex Red fluorescence (AID 1159). Further: test concentration not given here. To be noted: 45 min, higher = more signal, called active from +8 up or from −8 down.
Sequence of NADPH oxidase 2 (Homo sapiens) (P04839 whole entry, looked up): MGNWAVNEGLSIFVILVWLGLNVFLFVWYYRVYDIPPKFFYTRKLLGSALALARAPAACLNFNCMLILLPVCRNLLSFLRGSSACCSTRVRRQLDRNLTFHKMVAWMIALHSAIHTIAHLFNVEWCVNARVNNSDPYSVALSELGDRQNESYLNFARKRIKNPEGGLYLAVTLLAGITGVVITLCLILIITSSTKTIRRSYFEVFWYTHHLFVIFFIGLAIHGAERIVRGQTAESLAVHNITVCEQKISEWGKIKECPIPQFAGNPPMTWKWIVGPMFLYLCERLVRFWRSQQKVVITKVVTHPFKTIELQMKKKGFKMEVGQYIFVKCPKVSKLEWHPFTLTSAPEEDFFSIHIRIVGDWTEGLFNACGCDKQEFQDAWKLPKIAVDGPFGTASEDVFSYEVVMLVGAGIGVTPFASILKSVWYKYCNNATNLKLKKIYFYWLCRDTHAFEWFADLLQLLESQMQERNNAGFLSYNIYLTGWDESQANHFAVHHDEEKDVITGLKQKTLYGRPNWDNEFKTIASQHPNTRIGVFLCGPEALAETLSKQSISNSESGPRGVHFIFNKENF
In test [9] the target is NADPH oxidase 4 (Homo sapiens) (UniProt Q9NPH5). Briefly: NOX4-dependent H2O2 signal modulators, primary screen, NOX inhibitor project, cell-based, HEK293-NOX4, tetracycline-induced, Amplex Red fluorescence (AID 1160). To be noted: 45 min, higher = more signal, called active from +8 up or from −8 down.
Sequence of NADPH oxidase 4 (Homo sapiens) (Q9NPH5 whole entry, looked up): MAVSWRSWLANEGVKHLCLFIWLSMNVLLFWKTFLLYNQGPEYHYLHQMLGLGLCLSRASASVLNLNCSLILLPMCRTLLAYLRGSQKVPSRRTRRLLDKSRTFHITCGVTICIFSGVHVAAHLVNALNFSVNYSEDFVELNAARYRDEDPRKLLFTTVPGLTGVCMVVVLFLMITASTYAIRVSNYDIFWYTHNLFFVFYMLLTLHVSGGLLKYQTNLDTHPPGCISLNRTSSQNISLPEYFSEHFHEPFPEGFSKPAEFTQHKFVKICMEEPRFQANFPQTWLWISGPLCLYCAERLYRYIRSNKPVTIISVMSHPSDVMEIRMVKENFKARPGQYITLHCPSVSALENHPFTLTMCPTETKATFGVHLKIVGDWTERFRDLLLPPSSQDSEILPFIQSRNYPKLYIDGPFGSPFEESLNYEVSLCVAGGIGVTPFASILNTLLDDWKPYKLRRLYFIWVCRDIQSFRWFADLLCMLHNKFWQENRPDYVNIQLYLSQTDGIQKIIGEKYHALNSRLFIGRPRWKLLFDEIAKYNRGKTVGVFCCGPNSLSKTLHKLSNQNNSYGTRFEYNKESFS
The target in test [10] is NADPH oxidase 5 (Homo sapiens) (UniProt Q96PH1). The test can be described thus: NOX5-dependent H2O2 signal modulators, primary screen, NOX inhibitor project, cell-based, HEK293-NOX5, Amplex Red fluorescence (AID 1161). To be noted: HEK293-NOX5, ionomycin, 45 min, higher = more signal.
Sequence of NADPH oxidase 5 (Homo sapiens) (Q96PH1 whole entry, looked up): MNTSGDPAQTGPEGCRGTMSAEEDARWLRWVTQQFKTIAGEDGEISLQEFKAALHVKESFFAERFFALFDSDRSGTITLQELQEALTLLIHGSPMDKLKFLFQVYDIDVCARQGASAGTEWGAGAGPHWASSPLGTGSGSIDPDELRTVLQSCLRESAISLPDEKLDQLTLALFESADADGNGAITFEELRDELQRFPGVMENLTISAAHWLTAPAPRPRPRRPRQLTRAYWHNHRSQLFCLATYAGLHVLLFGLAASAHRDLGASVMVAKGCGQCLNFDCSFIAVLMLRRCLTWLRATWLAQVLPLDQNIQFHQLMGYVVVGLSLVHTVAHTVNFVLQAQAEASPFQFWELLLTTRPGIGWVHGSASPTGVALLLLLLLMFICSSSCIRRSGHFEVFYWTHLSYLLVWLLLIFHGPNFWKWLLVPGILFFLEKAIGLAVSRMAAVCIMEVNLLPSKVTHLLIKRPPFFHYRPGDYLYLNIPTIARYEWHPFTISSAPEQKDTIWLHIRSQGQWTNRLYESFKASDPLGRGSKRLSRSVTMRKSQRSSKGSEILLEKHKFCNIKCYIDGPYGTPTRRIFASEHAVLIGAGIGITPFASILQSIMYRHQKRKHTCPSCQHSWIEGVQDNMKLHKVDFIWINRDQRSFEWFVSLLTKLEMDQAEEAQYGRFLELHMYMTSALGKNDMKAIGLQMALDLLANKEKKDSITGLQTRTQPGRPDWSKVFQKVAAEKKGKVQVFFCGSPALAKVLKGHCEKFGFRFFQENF
A short description of test [11]: A549 cell viability effects, profiling panel, calcein-AM fluorescence, 48 h, basal (AID 1162). Further: test concentration not given here. To be noted: higher = more signal.
Test [12] is described as follows: adipocyte viability effects, profiling panel, cell-based, 3T3-L1 adipocytes, calcein-AM fluorescence, 48 h, basal (AID 1163). Further: test concentration not given here. To be noted: 3T3-L1 adipocytes viability, higher = more signal.
Test [13] can be described thus: HepG2 cell viability effects, profiling panel, calcein-AM fluorescence, 48 h, basal (AID 1164). Further: test concentration not given here. To be noted: higher = more signal.
Test [14] in a line: MM1S cell viability effects, profiling panel, calcein-AM fluorescence, 48 h, basal (AID 1165).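 Further: viability of MM1S multiple myeloma cells under basal unstimulated conditions; test concentration not given here.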 To be noted: higher = more signal.
A short description of test [15]: basal RPMI8226 viability, no added stimulus, profiling panel, cell-based, calcein-AM fluorescence, 48 h, PK04 Diversity Set (AID 1166).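 Further: cells grown under basal conditions without added stimulus; test concentration not given here.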 To be noted: RPMI8226 myeloma viability, higher = more signal.
Test [16] in a line: basal HepG2 mitochondrial membrane potential changes, profiling panel, cell-based, JC-1 fluorescence, 24 h, 100 nL compound (AID 1167). Further: test concentration not given here. To be noted: higher = more signal.
Test [17] can be described thus: basal 3T3-L1 adipocyte mitochondrial potential changes, profiling panel, cell-based, JC-1 fluorescence, 3T3-L1 adipocytes, 24 h, 100 nL compound (AID 1168). Further: test concentration not given here. To be noted: JC-1 mitochondrial fluorescence, higher = more signal, called active from +8 up or from −8 down.
Test [18] is described as follows: basal RPMI8226 mitochondrial membrane potential changes, profiling panel, cell-based, JC-1 fluorescence, 24 h, 100 nL compound (AID 1169). Further: test concentration not given here. To be noted: RPMI8226 myeloma, JC-1 mitochondrial potential fluorescence, higher = more signal.
Test [19] in a line: basal MM1S mitochondrial membrane potential changes, profiling panel, cell-based, JC-1 fluorescence, 24 h, 100 nL compound (AID 1170). Further: test concentration not given here. To be noted: higher = more signal.
Test [20] is described as follows: A549 lung cancer cell viability effects, profiling panel, resazurin fluorescence, 24 h, PK04 Diversity Set (AID 1171). Further: test concentration not given here. To be noted: higher = more signal, called active from +8 up or from −8 down.

For the compound `COCCOC(=O)N1C(=O)[C@@]2(c3cc(C#CCNC(N)=O)ccc31)[C@H](C(=O)NC[C@H](O)c1ccccc1)[C@H]1C(=O)O[C@H](c3ccccc3)[C@H](c3ccccc3)N1[C@@H]2c1ccccc1OCCO`, the z-score is -0.119 (inactive) in test [1]; 2.05 (inactive) in test [3]; 0.35 (inactive) in [4]; 0.927 (inactive) in [5]; 0.317 (inactive) in [6]; 0.239 in test [7]. The z-score was 1.91 (inactive) in test [8]; 1.63 (inactive) in test [9]; -0.63 in [10]; 1.22 in test [11]; 0.504 in [12]; 0.829 in test [13]. Also, the z-score in [14] was 0.837; in test [15], 0.676; in test [16], -0.523; in test [17] it was 0.749 (inactive); in test [18], -0.548; in [19], -1.04. The z-score in [20] was -0.0062 (inactive). This compound also showed a composite z-score in test [2] of 1.28.
As to `Cc1ccc(S[C@]2(C(=O)NC3CC3)CC(=O)N(C3Cc4ccccc4C3)[C@@H]2c2ccc(CO)cc2)cc1`, the z-score in test [1] is 2.26 (inactive); in test [3], 0.924 (inactive); in test [4] it was -0.578 (inactive); in [5], -0.758 (inactive); in test [6], -0.876 (inactive); in test [7], 0.827. Moreover, the z-score is -0.655 (inactive) in test [8]; 0.585 (inactive) in [9]; 0.205 in test [10]; 3.2 in test [11]; 0.785 in test [12]; 1.51 in test [13]. The z-score in test [14] is 0.498; in test [15] it was 0.244; in test [16] it was 2.78; in test [17], 0.569 (inactive); in test [18], 0.763; in test [19], -0.0488. The z-score in test [20] was -1.23 (inactive). In addition, the composite z-score in [2] came to 0.0962.
Turning to `COC(=O)[C@@]1(Cc2ccccc2)[C@H]2c3cc(C(=O)N4CCCC4)n(Cc4cccc5ccccc45)c3C[C@H]2CN1C(=O)c1ccccc1`, the z-score in [1] was -1.22 (inactive); in [3], 6.74 (inactive); in test [4], 1.43 (inactive); in test [5], 1.27 (inactive); in test [6], 1.3 (inactive); in [7], -0.503. The z-score in test [8] was 0.586 (inactive); in test [9], -0.237 (inactive); in test [10], 1.05; in [11], -0.692; in [12] it was -0.57; in [13] it was -0.824. Moreover, the z-score in [14] is -1.42; in test [15], -3.92; in test [16] it was 1.04; in test [17] it was -2.12 (inactive); in test [18] it was -0.784; in [19] it was -1.74. For the same compound, the z-score in test [20] is -1.19 (inactive). This compound also registered a composite z-score in test [2] of 1.71.
In the case of `OC([C@@H]1CC(c2ccccc2)=NO1)[C@H]1CC(c2ccccc2)=NO1` (stereo not given in full), the z-score in test [1] is 2.12 (inactive); in test [3], 24.6 (active); in [4] it was 9.43 (active); in test [5], 0.291 (inactive); in [6] it was 1.07 (inactive); in test [7], 0.383. In addition, the z-score in test [8] was -0.51 (inactive); in test [9] it was -0.0169 (inactive); in [10], 0.357; in [11], 1.51; in [12], 0.222; in [13], 1.59. The z-score is 0.703 in test [14]; -0.132 in test [15]; 1.05 in test [16]; 0.635 (inactive) in [17]; -0.847 in test [18]; 0.439 in test [19]. Also, the z-score in test [20] is 1.04 (inactive). For the same compound, in test [2], the composite z-score came out at 0.139.
Turning to `C=CCC(OC(C)=O)[C@@H]1[C@@H](N(Cc2ccc(-c3cccc(C(F)(F)F)c3)o2)C(=O)c2ccc(-c3ccccc3)cc2)c2cc(OCCCO)ccc2N1C(=O)c1ccc(-c2ccccc2)cc1` (stereo not given in full), the z-score in [1] is -0.894 (inactive); in test [3], 0.566 (inactive); in test [4], 0.434 (inactive); in test [5], 0.0785 (inactive); in [6], 0.508 (inactive); in [7], 0.0635. For the same compound, the z-score in test [8] is -1.27 (inactive); in [9], -1.05 (inactive); in test [10], 0.713; in test [11] it was 0.0361; in test [12], 0.114; in test [13] it was 0.104. The z-score in test [14] was 0.365; in [15], -0.297; in test [16] it was 1.25; in [17], -0.581 (inactive); in test [18] it was 0.287; in test [19], 0.872. Besides, in test [20], the z-score was -0.176 (inactive). Besides, the composite z-score in test [2] was -0.169.
Turning to `C#CCN(CC1=CCCCC1)[C@H](c1ccccc1Br)[C@@H](O)Cc1ccccc1`, the z-score in test [1] is 1.5 (inactive); in [3], 3.02 (inactive); in [4], 0.849 (inactive); in [5], 0.372 (inactive); in test [6], 0.109 (inactive); in test [7] it was 0.114. Moreover, the z-score in [8] is -0.456 (inactive); in test [9], 0.191 (inactive); in test [10], -1.45; in test [11] it was -0.101; in test [12], 0.109; in [13] it was 0.455. The z-score in test [14] was -2.26; in test [15], -4; in [16] it was -1.05; in [17] it was -0.352 (inactive); in [18], -1.08; in test [19], -0.635. The z-score in test [20] was 1.2 (inactive). The composite z-score in test [2] was -0.0547.
Consider `CCCCC(O)C1C=CC2C(=O)N(c3ccccc3)C(=O)C2N1Nc1ccccc1F` (stereo not given), for which the z-score in test [1] is -1.06 (inactive); in [3], 0.449 (inactive); in test [4], 1.49 (inactive); in [5] it was 0.273 (inactive); in test [6] it was 1.19 (inactive); in test [7], -1.3. In addition, the z-score in [8] is -1.2 (inactive); in [9], -4.93 (inactive); in test [10] it was -1.88; in test [11] it was -0.0693; in [12], -0.767; in [13] it was 0.297. The z-score is 0.447 in [14]; -0.812 in test [15]; -1.75 in [16]; -0.935 (inactive) in [17]; -0.425 in test [18]; -0.444 in [19]. For the same compound, the z-score in test [20] was -0.684 (inactive). The composite z-score in test [2] was 0.328.
`COc1cc2c(cc1O)C=[N+](Cc1cccc(OC(F)(F)F)c1)CC2`: the z-score in test [1] was 0.272 (inactive); in test [3], 3.05 (inactive); in [4], -1.25 (inactive); in [5], -0.747 (inactive); in test [6], -2.03 (inactive); in test [7], 0.818. The z-score in test [8] was -4.18 (inactive); in [9], -2.56 (inactive); in test [10], -3.06; in test [11] it was 1.45; in test [12] it was 0.0197; in test [13], 1.2. The z-score is 1.25 in test [14]; 0.346 in test [15]; 1.01 in test [16]; 0.0547 (inactive) in test [17]; 0.145 in [18]; -0.471 in [19]. Also, the z-score in [20] is -1.68 (inactive). The same compound had a composite z-score in test [2] of -0.464.
For the compound `CN1C(=O)[C@]2(Cc3ccccc3)N=C(c3ccc(OCCCO)cc3)O[C@@H]2c2ccccc21`, the z-score in test [1] is -0.105 (inactive); in [3], 33.7 (active); in test [4] it was 32.4 (active); in [5] it was 2.34 (inactive); in test [6], 3.54 (inactive); in test [7], 0.435. Moreover, the z-score is -2.02 (inactive) in [8]; -0.608 (inactive) in test [9]; -1.93 in test [10]; -1.55 in test [11]; 1.71 in [12]; -1.68 in test [13]. The z-score in test [14] was -1.76; in test [15] it was -4.34; in test [16], 0.288; in test [17] it was 0.686 (inactive); in test [18], -1.16; in test [19], -0.976. Moreover, the z-score in [20] was -1.81 (inactive). The same compound showed a composite z-score in test [2] of -0.157.
